Screening results as filed in PubChem BioAssay.
Only some compounds are listed: those with a hit (about 28% of all), similar ones and a draw of the others.
CYP2C19 inhib: human CYP2C19 inhibition. P33261. AID 778. hit rate 21% among 96,000. inhibition, % at 5 µM. CYP2C19 Supersomes, luciferin-H EGE luminescence, 30 min;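 active = CYP2C19 inhibition above a set limit at 5 µM in the primary screen, cut at about 50% in these data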;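 note: plate controls were negative control wells for no effect and 2.5 mM tranylcypromine positive control for full effect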
CYP2C9 activ: activators of human CYP2C9; P11712; recombinant CYP2C9, luciferin-H conversion, luminescence; active compounds read high; factor 1 = untreated enzyme, 0 = blocked; activation factor at 5 µM; hit rate 1.4% among 96,000; AID 1024;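 active = activation factor of 2 or more for CYP2C9 at a 5 µM dose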;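 note: 0 = sulfaphenazole-blocked wells and 1 = vehicle-only wells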
CYP2C19 act: cytochrome P450 2C19 (human) activation. P33261. recombinant CYP2C19, luciferin-H EGE luminescence; active compounds read high; 0 = fully inhibited enzyme, 1 = untreated enzyme. activation factor at 5 µM. 96,000 tested, under 10 active. AID 1025;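 active = activation factor of at least 2 at 5 µM in the primary screen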;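 note: 0 = wells with 2.5 mM tranylcypromine and 1 = vehicle-only wells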
CYP2C9 inhib: blocks human cytochrome P450 2C9; P11712; CYP2C9 Supersomes, luciferin-H conversion, luminescence; inhibition, % at 5 µM; hit rate 20% among 96,000; AID 777;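 active = blocking of liver enzyme CYP2C9 beyond about 50% at 5 µM, limit read from the data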
Pyk2 oligo antag: antagonists of human Pyk2 oligomerization; Q293 cells, Pyk2 FERM NanoBiT luminescence; active compounds read low; z-score (the deposit names both 25 µM and 10 µM); hit rate 0.83% among 99,000;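 active = Z-score of -3 or lower, scaled per plate to the spread of control and sample wells; inactive = z-score above -3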;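 note: negative z-score means lost luminescence so less FERM oligomerization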
Target sequence (Q14289 whole entry, looked up): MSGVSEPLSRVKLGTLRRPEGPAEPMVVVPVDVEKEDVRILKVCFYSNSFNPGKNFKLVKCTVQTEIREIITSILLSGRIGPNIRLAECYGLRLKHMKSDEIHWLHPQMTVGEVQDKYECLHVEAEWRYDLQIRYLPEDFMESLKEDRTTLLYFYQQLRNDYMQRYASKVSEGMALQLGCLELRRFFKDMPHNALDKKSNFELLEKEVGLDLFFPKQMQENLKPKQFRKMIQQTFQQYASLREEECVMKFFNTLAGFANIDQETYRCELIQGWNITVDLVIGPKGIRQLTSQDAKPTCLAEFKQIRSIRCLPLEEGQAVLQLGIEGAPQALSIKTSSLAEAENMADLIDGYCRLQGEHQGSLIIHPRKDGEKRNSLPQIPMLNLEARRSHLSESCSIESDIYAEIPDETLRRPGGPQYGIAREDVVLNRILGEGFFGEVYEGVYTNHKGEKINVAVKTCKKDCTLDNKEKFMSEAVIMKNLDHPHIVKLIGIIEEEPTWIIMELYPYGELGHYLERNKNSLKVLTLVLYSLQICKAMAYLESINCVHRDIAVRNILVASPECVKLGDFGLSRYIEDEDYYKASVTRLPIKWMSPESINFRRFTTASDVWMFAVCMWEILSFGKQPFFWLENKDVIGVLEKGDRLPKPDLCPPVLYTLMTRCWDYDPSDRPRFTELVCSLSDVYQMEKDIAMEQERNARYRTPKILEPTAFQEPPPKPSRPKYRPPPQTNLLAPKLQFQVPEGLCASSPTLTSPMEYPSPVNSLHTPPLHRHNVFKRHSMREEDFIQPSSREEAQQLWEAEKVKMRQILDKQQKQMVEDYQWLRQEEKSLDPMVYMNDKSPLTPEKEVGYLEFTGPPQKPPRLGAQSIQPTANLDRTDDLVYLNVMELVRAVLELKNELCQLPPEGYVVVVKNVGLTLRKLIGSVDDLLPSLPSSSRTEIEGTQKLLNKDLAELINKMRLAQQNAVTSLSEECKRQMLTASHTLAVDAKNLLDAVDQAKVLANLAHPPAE
The depositor's hits bear a star.

For CC(Oc1ccc(C(C)(C)C)cc1)c1ccnc2nc(/N=C/N(C)C)nn12 (stereo not drawn) the results were CYP2C19 inhib 6.1, CYP2C9 activ 0.9, CYP2C19 act 0.9, CYP2C9 inhib 13.0 and Pyk2 oligo antag -0.99.
For Cc1ccccc1C(=O)NC(=S)Nc1sc2c(c1C#N)CCCC2 the results were CYP2C19 inhib 44.6, CYP2C9 activ 0.3, CYP2C19 act 0.6, CYP2C9 inhib 74.1* and Pyk2 oligo antag -0.12.
`O=C(NCc1ccc2c(c1)OCO2)c1ccc(CN2CCOCC2)cc1` gave CYP2C19 inhib 1.9, CYP2C9 activ 0.9, CYP2C19 act 1, CYP2C9 inhib 8.6 and Pyk2 oligo antag 0.17.
Screening O=C(COC(=O)Cc1cccs1)Nc1ccc(F)c(F)c1F returned CYP2C19 inhib 74.8*, CYP2C9 activ 0.8, CYP2C19 act 0.3, CYP2C9 inhib 25.0 and Pyk2 oligo antag 0.55.
Cc1nn(-c2ccccc2)c2c1C(O)n1c(nc3ccccc31)S2 (stereo not drawn) was read as CYP2C19 inhib 70.4*, CYP2C9 activ 0.4, CYP2C19 act 0.3, CYP2C9 inhib 57.6* and Pyk2 oligo antag -2.11.
`COc1ccc(OC)c(NS(=O)(=O)c2cccs2)c1` gave Pyk2 oligo antag -0.31.
COc1ccc(OC)c(-n2c(SCC(=O)Nc3cc(C)on3)nnc2-c2c[nH]c3ccccc23)c1 was read as CYP2C19 inhib 84.0*, CYP2C9 activ 0.3, CYP2C19 act 0.2 and CYP2C9 inhib 67.8*.
For COc1ccccc1CNC(=O)CCS(=O)(=O)c1ccc2c(c1)CCCN2C(C)=O the results were CYP2C19 inhib 4.2, CYP2C9 activ 1.2, CYP2C19 act 1, CYP2C9 inhib -20.3 and Pyk2 oligo antag -0.18.
CCC(=O)n1nc(-c2ccccc2)nc1SCC(=O)Nc1ccc(C)cc1 was read as CYP2C19 inhib -2.5, CYP2C9 activ 0.8, CYP2C19 act 1, CYP2C9 inhib 21.9 and Pyk2 oligo antag 0.07.
`O=C(CCSc1nnc(-c2ccncc2)o1)Nc1ccc(F)cc1` gave CYP2C19 inhib 85.1*, CYP2C9 activ 0.4, CYP2C19 act 0.1, CYP2C9 inhib 56.8* and Pyk2 oligo antag 0.82.
`Cc1csc2nc(CNS(=O)(=O)c3ccc4c(c3)OCCO4)cn12` gave CYP2C19 inhib 63.6*, CYP2C9 activ 1.1, CYP2C19 act 0.4 and CYP2C9 inhib -13.9.
`CNc1nc(SC)nc2ccsc12` gave CYP2C19 inhib 37.1, CYP2C9 activ 2.3*, CYP2C19 act 0.6, CYP2C9 inhib -129.9 and Pyk2 oligo antag -0.24.
Screening Cc1cc(N2CCN(Cc3ccccc3)CC2)n2nc(C)c(-c3ccccc3)c2n1 returned CYP2C19 inhib 16.5, CYP2C9 activ 0.9, CYP2C19 act 0.8, CYP2C9 inhib 14.9 and Pyk2 oligo antag 1.3.
Screening Cc1ccc(NC2=NC(=S)N(CC#N)C23CCCCC3)cc1 returned Pyk2 oligo antag 0.35.
CN(CCNC(=O)C1CCN(S(=O)(=O)c2cnc[nH]2)CC1)Cc1ccccc1 was read as CYP2C19 inhib 39.7, CYP2C9 activ 0.5, CYP2C19 act 0.6, CYP2C9 inhib 52.3* and Pyk2 oligo antag -0.43.
Cc1cc([N+](=O)[O-])c(NCCCCCCO)c([N+](=O)[O-])c1 was read as Pyk2 oligo antag -0.55.
`Cn1c(SCc2nc(-c3ccc(Cl)cc3)no2)nnc1-c1ccco1` gave CYP2C19 inhib 60.0*, CYP2C9 activ 0.4, CYP2C19 act 0.4 and CYP2C9 inhib 56.5*.
Screening CCOC(=O)c1nc(Nc2ccccc2)c2ccccc2n1 returned CYP2C19 inhib 12.3, CYP2C9 activ 0.7, CYP2C19 act 0.9, CYP2C9 inhib 33.5 and Pyk2 oligo antag -0.39.
O=C(c1ccc2snnc2c1)N1CCOCC1 was read as CYP2C19 inhib 29.7, CYP2C9 activ 1.1, CYP2C19 act 0.7, CYP2C9 inhib -6.4 and Pyk2 oligo antag 0.17.
`CSc1ccccc1NC(=O)Nc1cccc(Cl)c1Cl` gave CYP2C19 inhib 13.0, CYP2C9 activ 0.8, CYP2C19 act 0.9, CYP2C9 inhib 19.8 and Pyk2 oligo antag -1.09.
For O=C(CSCc1ccccc1)N/N=C/c1ccccc1OCc1ccccc1 the results were CYP2C19 inhib 13.5, CYP2C9 activ 0.4, CYP2C19 act 0.9, CYP2C9 inhib 60.2* and Pyk2 oligo antag -0.71.
For COc1cc(OC)cc(-c2cc3nc(C)c(CCC(=O)O)c(C)n3n2)c1 the results were CYP2C19 inhib 19.2, CYP2C9 activ 0.8, CYP2C19 act 0.8 and CYP2C9 inhib 24.5.
O=C(NCCc1csc(-c2cccnc2)n1)c1cccc2ccccc12 was read as CYP2C19 inhib 78.9*, CYP2C9 activ 0.1, CYP2C19 act 0.2 and CYP2C9 inhib 86.2*.
`CC1(C)CC(=O)C(/C=N/n2c(C(F)(F)F)nc3ccccc3c2=O)=C(O)C1` gave CYP2C19 inhib -8.8, CYP2C9 activ 0.7, CYP2C19 act 1.1, CYP2C9 inhib 29.6 and Pyk2 oligo antag 1.75.
c1ccc(OCc2nnc3sc(-c4cccs4)nn23)cc1 was read as CYP2C19 inhib 53.2*, CYP2C9 activ 0.4, CYP2C19 act 0.5, CYP2C9 inhib 58.4* and Pyk2 oligo antag 1.32.
For CCc1cccc(C)c1NC(=O)C1=C(C(=O)O)CCCC1 the results were CYP2C19 inhib 6.5, CYP2C9 activ 1.1, CYP2C19 act 0.9, CYP2C9 inhib -15.0 and Pyk2 oligo antag 0.37.
For CCOC(=O)c1nc(NCc2cccnc2)c2ccccc2n1 the results were CYP2C19 inhib -0.8, CYP2C9 activ 0.6, CYP2C19 act 1, CYP2C9 inhib 40.7 and Pyk2 oligo antag -0.47.
Screening O=C1c2ccccc2S(=O)(=O)N1CC(O)Cn1ccc2ccccc21 (stereo not drawn) returned CYP2C19 inhib 97.3*, CYP2C9 activ 0.3, CYP2C19 act 0, CYP2C9 inhib 70.8* and Pyk2 oligo antag 0.
For CCC(NC(=O)Nc1nnc(C(F)(F)F)s1)(C(F)(F)F)C(F)(F)F the results were CYP2C19 inhib 15.4, CYP2C9 activ 0.3, CYP2C19 act 0.8, CYP2C9 inhib 70.6* and Pyk2 oligo antag -2.16.
`O=C(CN(Cc1ccccc1)C(=O)c1cc2c(s1)CCC2)NCc1cccs1` gave CYP2C19 inhib 18.3, CYP2C9 activ 0.2, CYP2C19 act 0.8, CYP2C9 inhib 75.3* and Pyk2 oligo antag -1.07.
O=C(c1cc(-c2ccc(Cl)cc2Cl)on1)N1CCN(C(=O)c2ccco2)CC1 was read as CYP2C19 inhib 58.5*, CYP2C9 activ 0.7, CYP2C19 act 0.4, CYP2C9 inhib 26.4 and Pyk2 oligo antag 1.25.
For CCOc1ccc(-n2c(SCC(=O)Nc3cc(C)on3)nnc2-c2c[nH]c3ccccc23)cc1 the results were CYP2C19 inhib 14.3, CYP2C9 activ 0.6, CYP2C19 act 0.9, CYP2C9 inhib 39.9 and Pyk2 oligo antag -2.4.
CCC(C)OC(=O)C1=C(C)NC(=O)CC1c1ccccc1OC (stereo not drawn) was read as CYP2C19 inhib 34.4, CYP2C9 activ 0.9, CYP2C19 act 0.7, CYP2C9 inhib 14.4 and Pyk2 oligo antag -0.22.
